Test results reported in PubChem BioAssay (NCI).
Values joined by “and” are separate entries in the source; they are usually repeats but may differ in a detail not shown here. Identical values can stand only once. This is part of a sample that, as a whole, favours compounds with a hit. Of some 83,000 tested, about 20% had one in any assay.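 Plates (96-well) were seeded with cells, treated with compound at one concentration, and incubated for 48 hours before percent growth was determined.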 Active and inactive are the calls of the source.

What follows are compounds tested on UO-31 renal (assay: NCI-60 one-dose screen, 48 h (100 = growth as untreated, 0 = no growth, -100 = all killed)). Conditions: 10 µM.
Description: Growth inhibition of the UO-31 human tumor cell line is measured as a screen for anti-cancer activity. Cells are grown in 96 well plates and exposed to the test compound for 48 hours. Compounds are tested at a single concentration, which is 10^-5 M for most compounds. The reported endpoint is percent growth (GI% or GIPRCNT), where numbers from 0 - 100% represent growth inhibition, and numbers from -100% - 0 represent cell death. For example, a value of 40 represents 60% growth inhibition. A value of 0 means no net growth occurred over the course of the experiment. A value of -40 indicates 40% of cells at the beginning of the experiment died by the end of the experiment. A value of -100 means all cells are dead at the end of the experiment.
NCI-60 Human Tumor Cell Lines Screen was performed using the standard one-dose NCI protocol, which is described in more detail at https://dtp.cancer.gov/discovery_development/nci-60/default.htm.
Compounds with GIPRCNT values below 10 were considered active. Activity score was based on GIPRCNT using the following formula: […]
Score is 0 for GIPRCNT values of 100 or above, 50 for GIPRCNT values of 0, and 100 for GIPRCNT values of -100.
In the case of O=C(Nc1cccc(Br)c1)Oc1cccc2cccnc12, the growth is reported as 98.6% (inactive).
For COc1ccc(-c2cscc2N)cc1, the growth was 78% (inactive).

Same assay, conditions: 10 µM unless noted
In the case of CCN(CC)CC(C)(C)C(=O)/C=C/c1ccc(Cl)c(Cl)c1, the growth is reported as -72% (active).
For OC(CNc1ccnc2cc(Cl)ccc12)CNc1ccnc2cc(Cl)ccc12, the growth was 88.1% (inactive).
With CCN(CC)CCOc1ccc(-c2nc3cc(Cl)ccc3s2)cc1 the growth was -46.7% (active).
COC(=O)Nc1nc2ccc(C(=O)c3ccccc3)cc2[nH]1 was tested, and the growth was 48% (inactive) and 38.3% (inactive) and 25.3% (inactive).
In the case of O=C1c2ccccc2C(=O)N1c1ccccc1, the growth is reported as 89.1% (inactive).
In the case of Nc1nc(N)c2nc(CNc3ccc(C(=O)NC(CCC(=O)O)C(=O)O)cc3)cnc2n1 (stereo not given), the growth is reported as 13.6% (inactive) and 31.4% (inactive).
For Oc1c(Cl)c2ccccc2c2ccccc12, the growth was 91.8% (inactive).
For CCOc1ccc(-c2nc3ccc(-c4nc5ccc(N6CCN(C)CC6)cc5[nH]4)cc3[nH]2)cc1, the growth was 23.2% (inactive).
CC1(C)CC([P+](c2ccccc2)(c2ccccc2)c2ccccc2)=NN1 was tested, and the growth was 67.8% (inactive).
In the case of COc1ccc(N=N/N=c2\sc3cc(OC)ccc3n2C)cc1, the growth is reported as 82.7% (inactive).
COC(=O)[C@@]12OC[C@]34[C@H]([C@@H](O)[C@@H]1O)[C@@]1(C)[C@H](O)C(=O)C=C(C)[C@@H]1C[C@H]3OC(=O)C(OC(C)=O)[C@@H]24 (stereo not given in full) was tested, and the growth was -35.1% (active).
With CCC1OC(OC)C=CC1=O (stereo not given) the growth was 93.4% (inactive).
For COc1cc(NS(C)(=O)=O)ccc1Nc1c2ccccc2nc2ccccc12, the growth was 34.3% [2.5 µM] (inactive).
CCCCCCCCCCCCCCCCN(CC)CC was tested, and the growth was -69.3% (active).
For CC1SC(=S)N(c2ccc(Cl)cc2)C1=O (stereo not given), the growth was 78.9% (inactive) and 73.9% (inactive).
CN1c2ccccc2C(C)(C)C12C=Cc1cc(O)ccc1O2 (stereo not given) was tested, and the growth was 60.6% (inactive).
In the case of Cc1ccc(NS(=O)(=O)c2ccc(C)cc2)cc1, the growth is reported as 93% (inactive) and 79.3% (inactive).
In the case of NC(=O)/C=C/C(=O)c1c(Cl)cccc1Cl, the growth is reported as -86.4% (active).
In the case of COC(=O)c1nc(=S)[nH]c(C(=O)OC)c1C(=O)c1ccc2ccccc2c1, the growth is reported as 81% (inactive).
CN(C)c1ccc(/C=N/N=C(\C#N)[S][Sn]([Cl])([c]2ccccc2)[c]2ccccc2)cc1 was tested, and the growth was -0.649% (active).
With O=[N+]([O-])c1ccc(N=Nc2ccc(O)cc2O)cc1 the growth was 58.5% (inactive).
CC(C)c1ccc2nc3ccc(C(=O)NCCN4CCN(c5ccccc5)CC4)cn3c(=O)c2c1 was tested, and the growth was 50% (inactive).
With CN(C)CCOc1ccc2c(c1)C(=O)/C(=C\c1ncc([N+](=O)[O-])n1C)C2 the growth was -36.7% (active).
With Cc1c2ccccc2c(C)c2c1ccc1ccccc12 the growth was 80.3% (inactive).
In the case of Oc1c(Cl)cc(Cl)c2cccnc12, the growth is reported as 42.8% (inactive) and 24.9% (inactive).
For CCCCCCCCCCCCCCCCOP(=O)([O-])OCC[N+](C)(C)C, the growth was 19.3% (inactive).
Cc1ccc2c(ccc3c[n+]4c5ccccc5ccc4n32)c1 was tested, and the growth was 51% (inactive).
With CCC(CCCN(CC)CCc1ccccc1)OC(=O)c1cc(OC)c(OC)c(OC)c1 (stereo not given) the growth was 69.8% (inactive).
For O=C1C2=C(Nc3cc([N+](=O)[O-])ccc3N2)OC1c1c2ccccc2cc2ccccc12 (stereo not given), the growth was 28.3% (inactive).
For Oc1ccc(/C=N/NC(=S)Nc2ccccc2)nc1, the growth was -2.11% (active).
CC(=O)ON=C1C=CC(=C(C#N)c2ccccc2)C=C1 was tested, and the growth was 38% (inactive).
In the case of C/C=C1\SC(=S)NC1=O, the growth is reported as 91.6% (inactive).
CCC(c1cccc(O)c1)C(CC)c1cccc(O)c1 (stereo not given) was tested, and the growth was 64.1% (inactive).
For CNc1ccc(N)cc1, the growth was 98.2% (inactive).
For CCOC(=O)/C=C/c1ccc([N+](=O)[O-])o1, the growth was 38.5% (inactive).
O=[N+]([O-])c1ccc2c(N=Nc3ccc4ccccc4c3O)c(O)cc(S(=O)(=O)O)c2c1 was tested, and the growth was 62.6% (inactive).

Same assay, conditions: 100 µM
With O=C(Nc1cccc(Br)c1)Oc1cccc2cccnc12 the growth was 26% (inactive).
With COc1ccc(-c2cscc2N)cc1 the growth was 27% (inactive).
